Tests used:
Experiment in all cases: DAPPL (digital affinity profiling via proximity ligation, sequencing); 10 mM Tris-HCl pH 7.5, 50 mM NaCl, 1 mM DTT, 4% glycerol, room temperature, 30 min; GST-TFs on glutathione beads, 16-mer random dsDNA library, 0.1% formaldehyde crosslink after washing; high values mean tight binding
Details in all cases: protein: recombinant; tags: N-terminal GST; dsDNA, one strand shown
FLI1 = target: T1, FLI1 (Homo sapiens, UniProt Q01543 1-452)
T1 sequence: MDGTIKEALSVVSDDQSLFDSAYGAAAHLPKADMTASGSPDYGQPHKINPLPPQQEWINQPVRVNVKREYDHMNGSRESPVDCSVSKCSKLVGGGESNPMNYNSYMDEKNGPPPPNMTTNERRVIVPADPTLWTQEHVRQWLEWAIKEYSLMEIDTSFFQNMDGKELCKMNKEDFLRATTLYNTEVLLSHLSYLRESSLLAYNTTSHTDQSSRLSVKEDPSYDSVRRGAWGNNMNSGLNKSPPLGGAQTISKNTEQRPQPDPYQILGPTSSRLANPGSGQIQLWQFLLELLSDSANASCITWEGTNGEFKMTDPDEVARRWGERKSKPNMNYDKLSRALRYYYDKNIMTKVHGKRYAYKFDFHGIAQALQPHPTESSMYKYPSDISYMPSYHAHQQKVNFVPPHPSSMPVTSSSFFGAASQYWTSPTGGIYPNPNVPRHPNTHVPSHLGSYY
In short: (§1)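 Binding signal is given per hexamer as its read frequency for a factor divided by its frequency in the tag-only sample. GST-fused human transcription factors were expressed in yeast, captured on glutathione beads, barcoded with DNA and pooled with that sample, then incubated with 200 nmole of a 16-mer random double-stranded DNA library in Tris/NaCl/DTT/glycerol buffer for 30 min at room temperature. The pools were then washed, crosslinked, proximity-ligated, amplified by PCR and sequenced on an Illumina NextSeq500.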

ELK1 = target: T2, ELK1 (Homo sapiens, UniProt P19419 1-428)
T2 sequence: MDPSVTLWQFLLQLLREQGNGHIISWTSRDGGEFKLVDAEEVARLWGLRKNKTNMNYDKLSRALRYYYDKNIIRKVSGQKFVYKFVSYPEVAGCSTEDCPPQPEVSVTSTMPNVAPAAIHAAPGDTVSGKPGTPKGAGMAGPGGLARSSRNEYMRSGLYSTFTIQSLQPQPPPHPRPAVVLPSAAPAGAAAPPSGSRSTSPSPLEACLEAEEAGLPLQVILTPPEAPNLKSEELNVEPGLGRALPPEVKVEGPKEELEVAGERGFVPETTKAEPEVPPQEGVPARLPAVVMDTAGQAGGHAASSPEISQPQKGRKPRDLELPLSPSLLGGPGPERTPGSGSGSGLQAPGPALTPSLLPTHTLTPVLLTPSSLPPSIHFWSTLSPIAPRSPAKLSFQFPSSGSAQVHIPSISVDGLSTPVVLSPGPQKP
In short: as §1

GABPA = target: T3, GABPA (Homo sapiens, UniProt Q06546 1-454)
T3 sequence: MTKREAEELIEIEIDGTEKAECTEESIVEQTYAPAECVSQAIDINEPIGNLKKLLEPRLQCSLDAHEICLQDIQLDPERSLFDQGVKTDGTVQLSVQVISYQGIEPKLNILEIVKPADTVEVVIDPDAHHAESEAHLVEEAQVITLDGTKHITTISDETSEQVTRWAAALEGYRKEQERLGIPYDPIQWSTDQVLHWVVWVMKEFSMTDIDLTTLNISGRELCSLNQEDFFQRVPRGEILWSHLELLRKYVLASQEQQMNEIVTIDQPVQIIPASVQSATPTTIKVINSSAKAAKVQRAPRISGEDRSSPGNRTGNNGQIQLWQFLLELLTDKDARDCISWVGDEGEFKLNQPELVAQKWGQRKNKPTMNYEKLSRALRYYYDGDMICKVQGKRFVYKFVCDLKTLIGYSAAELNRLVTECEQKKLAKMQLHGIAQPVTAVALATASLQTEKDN
In short: as §1

ERG = target: T4, ERG (Homo sapiens, UniProt P11308 1-479)
T4 sequence: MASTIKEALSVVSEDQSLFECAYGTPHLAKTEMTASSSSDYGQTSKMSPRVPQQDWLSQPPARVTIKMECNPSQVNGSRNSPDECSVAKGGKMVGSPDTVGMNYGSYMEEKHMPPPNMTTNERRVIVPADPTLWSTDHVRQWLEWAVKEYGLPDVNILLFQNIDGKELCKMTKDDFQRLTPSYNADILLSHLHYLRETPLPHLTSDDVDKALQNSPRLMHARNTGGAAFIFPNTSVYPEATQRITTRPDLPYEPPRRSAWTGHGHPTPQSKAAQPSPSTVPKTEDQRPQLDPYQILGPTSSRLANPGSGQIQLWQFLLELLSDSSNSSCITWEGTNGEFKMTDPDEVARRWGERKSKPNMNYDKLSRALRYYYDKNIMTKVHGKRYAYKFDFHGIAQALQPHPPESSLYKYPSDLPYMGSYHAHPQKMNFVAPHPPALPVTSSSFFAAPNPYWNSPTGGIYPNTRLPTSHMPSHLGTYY
In short: as §1

ELF1 = ELF1 (Homo sapiens, UniProt P32519 1-619)
In short: as §1

EHF = target: T5, EHF (Homo sapiens, UniProt Q9NZC4 1-300)
T5 sequence: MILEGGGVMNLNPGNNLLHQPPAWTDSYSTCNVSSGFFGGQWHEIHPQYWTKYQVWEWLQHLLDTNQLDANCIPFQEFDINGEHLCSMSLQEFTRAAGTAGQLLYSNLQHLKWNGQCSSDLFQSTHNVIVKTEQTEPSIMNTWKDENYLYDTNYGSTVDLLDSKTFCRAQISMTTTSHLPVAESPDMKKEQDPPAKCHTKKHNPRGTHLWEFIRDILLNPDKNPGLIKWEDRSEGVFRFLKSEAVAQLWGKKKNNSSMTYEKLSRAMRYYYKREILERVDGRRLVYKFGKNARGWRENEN
In short: as §1

SPI1 = SPI1 (Homo sapiens, UniProt P17947 1-270)
In short: as §1

SPIB = SPIB (Homo sapiens, UniProt Q01892 1-262)
In short: as §1

ELK3 = target: T6, ELK3 (Homo sapiens, UniProt P41970 1-407)
T6 sequence: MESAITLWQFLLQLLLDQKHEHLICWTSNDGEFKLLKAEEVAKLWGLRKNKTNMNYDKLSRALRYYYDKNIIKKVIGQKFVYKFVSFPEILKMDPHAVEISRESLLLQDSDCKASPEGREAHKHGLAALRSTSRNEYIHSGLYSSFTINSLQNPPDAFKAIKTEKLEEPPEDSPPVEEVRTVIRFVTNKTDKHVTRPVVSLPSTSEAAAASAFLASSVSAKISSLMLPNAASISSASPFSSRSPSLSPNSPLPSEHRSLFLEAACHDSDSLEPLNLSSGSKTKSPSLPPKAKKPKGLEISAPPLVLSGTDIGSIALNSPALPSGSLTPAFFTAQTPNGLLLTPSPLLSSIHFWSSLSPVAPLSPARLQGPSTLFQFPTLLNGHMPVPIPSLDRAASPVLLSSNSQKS
In short: as §1

FEV = target: T7, FEV (Homo sapiens, UniProt Q99581 1-238)
T7 sequence: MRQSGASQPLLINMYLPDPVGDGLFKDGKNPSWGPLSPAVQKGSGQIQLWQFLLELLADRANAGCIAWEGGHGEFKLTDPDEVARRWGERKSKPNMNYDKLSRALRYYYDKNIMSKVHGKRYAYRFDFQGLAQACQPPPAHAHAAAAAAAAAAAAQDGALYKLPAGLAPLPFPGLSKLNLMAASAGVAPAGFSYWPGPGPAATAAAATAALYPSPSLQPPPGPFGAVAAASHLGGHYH
In short: as §1

ETV5 = ETV5 (Homo sapiens, UniProt P41161 1-510)
In short: as §1

SPIC = target: T8, SPIC (Homo sapiens, UniProt Q8N5J4 1-248)
T8 sequence: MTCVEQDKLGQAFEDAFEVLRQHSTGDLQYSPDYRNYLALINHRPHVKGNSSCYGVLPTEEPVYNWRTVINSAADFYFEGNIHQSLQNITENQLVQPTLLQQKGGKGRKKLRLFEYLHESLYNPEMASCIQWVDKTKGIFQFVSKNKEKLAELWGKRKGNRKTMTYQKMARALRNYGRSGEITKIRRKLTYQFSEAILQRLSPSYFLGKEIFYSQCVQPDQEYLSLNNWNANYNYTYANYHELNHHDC
In short: as §1

ELF4 = ELF4 (Homo sapiens, UniProt Q99607 1-663)
In short: as §1

ELK4 = target: T9, ELK4 (Homo sapiens, UniProt P28324-2 1-405)
T9 sequence: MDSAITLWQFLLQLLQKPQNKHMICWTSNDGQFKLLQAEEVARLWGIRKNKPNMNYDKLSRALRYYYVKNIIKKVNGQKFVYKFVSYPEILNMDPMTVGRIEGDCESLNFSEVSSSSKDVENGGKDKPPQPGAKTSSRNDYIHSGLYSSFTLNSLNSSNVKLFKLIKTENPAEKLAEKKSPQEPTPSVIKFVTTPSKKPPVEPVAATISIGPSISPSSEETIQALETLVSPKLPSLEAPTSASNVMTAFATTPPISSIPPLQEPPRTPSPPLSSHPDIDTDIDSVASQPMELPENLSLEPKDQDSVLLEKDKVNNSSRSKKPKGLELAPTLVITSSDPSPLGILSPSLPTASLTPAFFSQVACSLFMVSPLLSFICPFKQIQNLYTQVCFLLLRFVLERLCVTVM
In short: as §1

ETV2 = target: T10, ETV2 (Homo sapiens, UniProt O00321 1-342)
T10 sequence: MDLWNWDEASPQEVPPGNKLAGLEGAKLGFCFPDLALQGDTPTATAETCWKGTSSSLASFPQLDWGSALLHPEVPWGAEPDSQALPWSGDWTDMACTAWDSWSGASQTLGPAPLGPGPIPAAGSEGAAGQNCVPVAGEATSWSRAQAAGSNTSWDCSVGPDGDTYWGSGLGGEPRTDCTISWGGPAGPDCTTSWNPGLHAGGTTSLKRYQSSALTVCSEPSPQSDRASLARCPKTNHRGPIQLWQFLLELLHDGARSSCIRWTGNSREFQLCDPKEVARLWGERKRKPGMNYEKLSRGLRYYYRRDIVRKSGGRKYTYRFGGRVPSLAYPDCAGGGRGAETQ
In short: as §1

ELF3 = target: T11, ELF3 (Homo sapiens, UniProt P78545 1-371)
T11 sequence: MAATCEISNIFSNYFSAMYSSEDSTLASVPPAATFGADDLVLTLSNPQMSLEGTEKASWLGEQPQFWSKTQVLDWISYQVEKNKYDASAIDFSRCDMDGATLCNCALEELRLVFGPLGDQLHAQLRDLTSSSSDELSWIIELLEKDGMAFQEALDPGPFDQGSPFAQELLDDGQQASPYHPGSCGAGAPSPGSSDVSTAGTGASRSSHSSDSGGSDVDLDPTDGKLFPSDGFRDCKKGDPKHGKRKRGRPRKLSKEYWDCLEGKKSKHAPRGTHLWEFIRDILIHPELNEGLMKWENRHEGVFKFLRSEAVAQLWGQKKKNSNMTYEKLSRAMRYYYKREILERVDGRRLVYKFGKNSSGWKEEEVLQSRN
In short: as §1

ETV1 = ETV1 (Homo sapiens, UniProt P50549 1-477)
In short: as §1

Sequence of ELF4 (Q99607 whole entry): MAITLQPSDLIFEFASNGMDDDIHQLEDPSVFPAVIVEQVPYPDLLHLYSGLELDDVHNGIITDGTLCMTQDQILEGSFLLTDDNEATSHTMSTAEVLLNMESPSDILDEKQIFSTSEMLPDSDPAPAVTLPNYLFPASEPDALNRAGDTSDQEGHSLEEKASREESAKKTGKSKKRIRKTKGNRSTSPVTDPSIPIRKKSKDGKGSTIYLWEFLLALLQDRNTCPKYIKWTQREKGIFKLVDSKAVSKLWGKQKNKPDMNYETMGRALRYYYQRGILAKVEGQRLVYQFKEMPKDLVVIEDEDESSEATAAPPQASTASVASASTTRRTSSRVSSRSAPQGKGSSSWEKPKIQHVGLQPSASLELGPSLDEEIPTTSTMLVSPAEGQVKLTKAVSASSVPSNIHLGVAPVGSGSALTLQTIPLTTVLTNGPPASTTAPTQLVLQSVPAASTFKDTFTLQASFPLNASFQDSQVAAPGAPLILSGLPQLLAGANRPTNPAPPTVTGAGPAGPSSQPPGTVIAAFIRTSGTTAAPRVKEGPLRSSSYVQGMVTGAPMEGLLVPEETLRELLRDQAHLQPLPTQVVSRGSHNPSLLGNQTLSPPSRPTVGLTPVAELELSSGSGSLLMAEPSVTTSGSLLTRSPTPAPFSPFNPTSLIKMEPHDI
Sequence of ETV5 (P41161 whole entry): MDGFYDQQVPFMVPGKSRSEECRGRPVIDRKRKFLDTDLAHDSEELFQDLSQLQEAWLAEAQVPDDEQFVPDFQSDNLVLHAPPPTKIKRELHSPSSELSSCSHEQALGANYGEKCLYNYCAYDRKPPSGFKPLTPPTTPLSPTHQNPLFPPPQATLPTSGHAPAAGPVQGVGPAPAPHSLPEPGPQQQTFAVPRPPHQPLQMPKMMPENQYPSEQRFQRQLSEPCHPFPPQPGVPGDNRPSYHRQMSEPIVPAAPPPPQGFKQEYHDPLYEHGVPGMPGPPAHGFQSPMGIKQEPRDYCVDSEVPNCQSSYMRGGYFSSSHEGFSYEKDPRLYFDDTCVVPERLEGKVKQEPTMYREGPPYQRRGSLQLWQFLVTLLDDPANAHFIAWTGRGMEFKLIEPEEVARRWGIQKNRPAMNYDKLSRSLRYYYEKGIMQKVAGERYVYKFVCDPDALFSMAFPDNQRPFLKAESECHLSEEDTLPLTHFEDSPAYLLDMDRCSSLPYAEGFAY
Sequence of ETV1 (P50549 whole entry): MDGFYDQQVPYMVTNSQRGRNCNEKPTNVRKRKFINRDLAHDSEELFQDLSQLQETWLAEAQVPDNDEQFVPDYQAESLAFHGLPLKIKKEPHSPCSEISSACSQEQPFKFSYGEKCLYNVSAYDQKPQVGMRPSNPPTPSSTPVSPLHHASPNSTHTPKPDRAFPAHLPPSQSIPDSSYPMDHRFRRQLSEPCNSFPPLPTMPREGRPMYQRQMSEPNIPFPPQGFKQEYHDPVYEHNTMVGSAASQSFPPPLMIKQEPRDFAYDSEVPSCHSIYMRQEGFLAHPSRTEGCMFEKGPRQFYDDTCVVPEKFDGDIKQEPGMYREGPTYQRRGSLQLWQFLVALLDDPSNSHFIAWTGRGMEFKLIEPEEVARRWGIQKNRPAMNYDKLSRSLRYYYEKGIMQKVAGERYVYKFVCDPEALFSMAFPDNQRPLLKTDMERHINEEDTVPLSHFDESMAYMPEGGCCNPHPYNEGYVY
Sequence of ELF1 (P32519 whole entry): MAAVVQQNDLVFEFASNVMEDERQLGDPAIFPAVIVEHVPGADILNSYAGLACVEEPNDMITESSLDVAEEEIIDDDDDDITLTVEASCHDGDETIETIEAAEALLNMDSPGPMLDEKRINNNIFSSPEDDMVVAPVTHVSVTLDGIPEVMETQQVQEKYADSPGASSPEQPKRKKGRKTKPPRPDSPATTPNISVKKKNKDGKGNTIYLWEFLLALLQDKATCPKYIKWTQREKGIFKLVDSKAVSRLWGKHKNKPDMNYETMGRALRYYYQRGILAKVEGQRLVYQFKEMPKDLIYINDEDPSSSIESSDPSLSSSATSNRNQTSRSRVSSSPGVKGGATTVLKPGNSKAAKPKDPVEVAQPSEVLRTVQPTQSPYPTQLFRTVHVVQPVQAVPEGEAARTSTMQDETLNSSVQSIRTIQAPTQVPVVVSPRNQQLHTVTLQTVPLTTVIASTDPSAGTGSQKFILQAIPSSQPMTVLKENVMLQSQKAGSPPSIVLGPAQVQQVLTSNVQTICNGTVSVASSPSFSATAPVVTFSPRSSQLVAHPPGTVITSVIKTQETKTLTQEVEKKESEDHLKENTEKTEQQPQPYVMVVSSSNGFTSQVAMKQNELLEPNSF
Sequence of SPIB (Q01892 whole entry): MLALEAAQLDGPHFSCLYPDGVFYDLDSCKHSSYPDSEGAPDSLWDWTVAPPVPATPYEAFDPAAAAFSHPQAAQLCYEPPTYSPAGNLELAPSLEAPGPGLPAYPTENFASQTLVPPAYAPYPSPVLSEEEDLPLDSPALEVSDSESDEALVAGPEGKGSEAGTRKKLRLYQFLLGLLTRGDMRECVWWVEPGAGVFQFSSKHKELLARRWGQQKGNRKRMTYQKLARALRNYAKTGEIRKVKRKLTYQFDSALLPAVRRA

Sequence	binding signal (FLI1)	binding signal (ELK1)	binding signal (GABPA)	binding signal (ERG)	binding signal (ELF1)	binding signal (EHF)	binding signal (SPI1)	binding signal (SPIB)	binding signal (ELK3)	binding signal (FEV)	binding signal (ETV5)	binding signal (SPIC)	binding signal (ELF4)	binding signal (ELK4)	binding signal (ETV2)	binding signal (ELF3)	binding signal (ETV1)
CTGCAC	1.2 fold enrichment (6-mer frequency, TF over GST control)	1.29 fold enrichment (6-mer frequency, TF over GST control)	1.12 fold enrichment (6-mer frequency, TF over GST control)	1.13 fold enrichment (6-mer frequency, TF over GST control)	1.21 fold enrichment (6-mer frequency, TF over GST control)	1.3 fold enrichment (6-mer frequency, TF over GST control)	1.19 fold enrichment (6-mer frequency, TF over GST control)	1.15 fold enrichment (6-mer frequency, TF over GST control)	1.12 fold enrichment (6-mer frequency, TF over GST control)	1.22 fold enrichment (6-mer frequency, TF over GST control)	1.17 fold enrichment (6-mer frequency, TF over GST control)	1.32 fold enrichment (6-mer frequency, TF over GST control)	1.2 fold enrichment (6-mer frequency, TF over GST control)	1.29 fold enrichment (6-mer frequency, TF over GST control)	1.24 fold enrichment (6-mer frequency, TF over GST control)	1.31 fold enrichment (6-mer frequency, TF over GST control)	1.13 fold enrichment (6-mer frequency, TF over GST control)
TTGGCC	1.22 fold enrichment (6-mer frequency, TF over GST control)	1.24 fold enrichment (6-mer frequency, TF over GST control)	1.23 fold enrichment (6-mer frequency, TF over GST control)	1 fold enrichment (6-mer frequency, TF over GST control)	1.1 fold enrichment (6-mer frequency, TF over GST control)	1.17 fold enrichment (6-mer frequency, TF over GST control)	1.08 fold enrichment (6-mer frequency, TF over GST control)	1.16 fold enrichment (6-mer frequency, TF over GST control)	1.12 fold enrichment (6-mer frequency, TF over GST control)	1.14 fold enrichment (6-mer frequency, TF over GST control)	1.12 fold enrichment (6-mer frequency, TF over GST control)	1.06 fold enrichment (6-mer frequency, TF over GST control)	1.18 fold enrichment (6-mer frequency, TF over GST control)	1.08 fold enrichment (6-mer frequency, TF over GST control)	1.08 fold enrichment (6-mer frequency, TF over GST control)	1.12 fold enrichment (6-mer frequency, TF over GST control)	1.02 fold enrichment (6-mer frequency, TF over GST control)
